Activity calls are given as the source filed them. The call rests on the fitted dose curve; in most records, active means well fitted curve in the direction sought with a large enough effect in the repeat runs; inconclusive means weak or mixed curves; inactive means flat fitted curve, though single readings scatter.

This assay can be described thus: qHTS assay to test for compound auto fluorescence at 460 nm (blue) in HepG2 cells (AID 720687). The following applies: autofluorescence 405/460 nm, 1 h; series mostly up to 91.3 µM. The text has this:
U.S. Tox21 Program National Center for Advancing Translational Sciences [NCATS] NIH Chemical Genomics Center [NCGC] U.S. Environmental Protection Agency [EPA] National Institutes of Environmental Health Sciences [NIEHS] National Toxicology Program [NTP] U.S. Food and Drug Administration [FDA] Tox21 Assay Overview: Compound auto fluorescence often interferes with screening of the compound library against various biological targets and signaling pathways. Some of these compounds may have fluorophoric properties. Such properties may interfere with the assay outputs resulting in false positives and/or negatives. To decrease such complications and ensure the compound activities are relevant in terms of biological response, the Tox21 10K compound library was screened for auto fluorescence. From the fluorophores used as reporter signals in our screening assays, the auto fluorescence equivalencies of compounds against three fluorophores have been evaluated: Triamterene, Fluorescein and Rose Bengal sodium for blue, green and red fluorescence, respectively. The fluorescence intensities were measured using Excitation/Emission wavelengths at 405/460nm, 485/535nm and 540/590nm for blue, green and red labels, respectively. This assay includes the blue fluorescence data.
Tox21 Assay Protocol Summary: 2,000 HepG2 cells in 5 uL of culture medium (MEM containing 10% FBS) per well were dispensed into black wall/clear bottom 1536-well plates using a Multidrop Combi Dispenser (ThermoFisher Scientific, Waltham, MA). The assay plates were incubated overnight at 37 C to allow cell attachment to the well bottom, followed by the transfer of 23 nL compound or DMSO vehicle by a pintool work station (Kalypsys , San Diego, CA). After the assay plates were incubated for 1 hr at 37 C and 5% CO2, fluorescence intensities in the assay plates were measured by an Envision (PerkinElmer, Shelton, CT) plate reader using three labels for measuring blue, green and red fluorescence at […] 460, 535 and 590 nm respectively.
(In general: qHTS replaces the single test concentration by a dilution series.)
With `CC(C)c1ccc(S(=O)(=O)O)cc1`, the result was inactive.

As to `OC[C@H]1O[C@@](CO)(O[C@H]2O[C@H](CO)[C@@H](O)[C@H](O)[C@H]2O)[C@@H](O)[C@@H]1O`, the outcome was inactive. Under `OCc1cccnc1` stands “inactive”; under `CC(=O)CC(=O)Nc1ccccc1`, “inactive”; under `CC1=CC(=O)NS(=O)(=O)O1`, “inactive”. Under `Cc1cc(C)c(C)cc1C` stands “inactive”. Under `Cc1ccc(N(C)C)cc1` stands “inactive”. As for `CN(C)CCOCCN(C)C`, the call was inactive. As for `O=C=NCCCCCCN=C=O`, the entry is “inactive”; as for `c1c[nH]cn1`, “inactive”. Consider `Cc1cccc(O)c1`, for which the compound was called inactive. Take `C[C@H]1C[C@@H]2[C@H]([C@@H](O)C[C@@]3(C)[C@H]2CC[C@]3(O)C(=O)CO)[C@@]2(C)C=CC(=O)C=C12`: the compound was called inactive. As for `O=C(OCCOCCOC(=O)c1ccccc1)c1ccccc1`, the entry is “inactive”. On to `N[C@@H](Cc1cc(I)c(Oc2cc(I)c(O)c(I)c2)c(I)c1)C(=O)O`, for which the compound was called inactive. With `O=C(O)c1cc(=O)c2c(OCC(O)COc3cccc4oc(C(=O)O)cc(=O)c34)cccc2o1`, the compound was classed as inactive. As for `CCCCCCCCCCCCCCO`, the entry is “inactive”; as for `C[C@H]1C[C@H]2[C@@H]3CCC4=CC(=O)C=C[C@]4(C)[C@@]3(F)[C@@H](O)C[C@]2(C)[C@@]1(O)C(=O)CO`, “inactive”. As to `CCCCCOC(C)=O`, the compound was called inactive.

On to `O=C(O)CCCC[C@@H]1SC[C@@H]2NC(=O)N[C@@H]21`, for which the outcome was inactive.

Turning to `CC1=C(C)S(=O)(=O)CCS1(=O)=O`, the compound was classed as inactive. As for `Cc1ccc(S(N)(=O)=O)cc1`, the result was inactive. As for `Cc1ccc2oc(=O)ccc2c1`, the entry is “inactive”; as for `O=C(O)c1ccc(C(=O)O)cc1`, “inactive”; as for `CC(C)(C)[C@@H](O)[C@@H](Cc1ccc(Cl)cc1)n1cncn1`, “inactive”. Under `O=[N+]([O-])c1ccc(/C=C/c2ccc([N+](=O)[O-])cc2S(=O)(=O)O)c(S(=O)(=O)O)c1` stands “inactive”; under `CC1CCC(C(C)C)C(O)C1` (stereo not given), “inactive”.

As to `O=S(=O)(O)c1ccc2ccccc2c1`, the compound was classed as inactive. Under `CC(=O)Nc1cccc(O)c1` stands “inactive”. `CSCCC=O`: the call was inactive. Turning to `O=P(OC(CCl)CCl)(OC(CCl)CCl)OC(CCl)CCl`, the compound was classed as inactive. As for `O=c1[nH]c(=O)n([C@H]2CCCO2)cc1F`, the entry is “inactive”. As for `CCCCCCCCCCCCCCCO`, the entry is “inactive”; as for `Cc1occc(=O)c1O`, “inactive”. As for `C/C=C1/CC2C=CC1C2` (stereo not given), the entry is “inactive”. For the compound `C#C[C@]1(O)CC[C@H]2[C@@H]3CCC4=CC(=O)CC[C@@H]4[C@H]3CC[C@@]21C`, the result was inactive. As for `COc1ccc(Cl)cc1C(=O)NCCc1ccc(S(=O)(=O)NC(=O)NC2CCCCC2)cc1`, the entry is “inactive”; as for `O=C(Oc1ccccc1)c1ccccc1`, “inactive”.

As for `FC(F)(F)c1ccc(Cl)c(Cl)c1`, the compound was called inactive. As to `CC[C@H](C)C(=O)O[C@H]1C[C@@H](C)C=C2C=C[C@H](C)[C@H](CC[C@@H]3C[C@@H](O)CC(=O)O3)[C@H]21`, the call was inactive.

With `CCCCCC/C(C=O)=C\c1ccccc1`, the compound was called inactive.

(Values after PubChem BioAssay (Tox21).)
